# Assay results from PubChem BioAssay (Tox21).
# Where “and” joins values, the source holds several entries; their conditions need not be identical. Equal values may be shown once. Unmarked numbers belong to inactive results. Records with an inconclusive call do not appear. Entries that show only a call come without a potency. Calls of active or inactive are those of the source. Unless noted, the call rests on the fitted dose curve; in most records, active means well fitted curve in the direction sought with a large enough effect in the repeat runs; inconclusive means weak or mixed curves; inactive means no such curve, though single readings can be large; an effect the other way counts as inactive or inconclusive.
# Columns and labels:
# [1] = qHTS assay to identify small molecule agonists of the constitutive androstane receptor (CAR) signaling pathway - cell viability counter screen (AID 1224836); further: nearly all actives have a fitted effect of over 45% in size; further: potency means the concentration at half of the fitted maximal effect
# Summary of the method: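 HepG2-CYP2B6-hCAR, 2500 cells/well, 4 h pre-incubation; cpd 15 conc + PK11195 0.75 uM final; 23 h, 37 C/5% CO2; CellTiter-Fluor, fluorescence.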
# [2] = qHTS assay to identify small molecule antagonists of the constitutive androstane receptor (CAR) signaling pathway - cell viability counter screen (AID 1224837); further: nearly all actives have a fitted effect of over 45% in size; further: potency means the concentration at half of the fitted maximal effect
# Summary of the method: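 To flag cytotoxic false antagonists, HepG2 hCAR/CYP2B6-2.2kb cells were treated 23 hr with 15-concentration compound series and 50 nM CITCO at 37 C/5% CO2; CellTiter-Fluor fluorescence was the measured end point.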
# [3] = molecular target: Nuclear receptor subfamily 1 group I member 3 (Homo sapiens) (UniProt Q14994); test: qHTS assay to identify small molecule antagonists of the constitutive androstane receptor (CAR) signaling pathway (AID 1224838);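 further: HepG2 cells stably expressing hCAR with CYP2B6 luciferase reporter stimulated by CITCO; nearly all actives have a fitted effect of over 40% in size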; further: potency means the concentration at half of the fitted maximal effect
# Summary of the method: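 Human hepatoma HepG2 cells expressing hCAR and a CYP2B6 promoter (2.2 kb) luciferase construct; compound titration (15 points) with 50 nM CITCO final, 24 h at 37 C/5% CO2; luminescence via ONE-Glo after 30 min at room temperature.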
# [4] = molecular target: Nuclear receptor subfamily 1 group I member 3 (Homo sapiens) (UniProt Q14994); test: qHTS assay to identify small molecule agonists of the constitutive androstane receptor (CAR) signaling pathway (AID 1224839); further: nearly all actives have a fitted effect of over 15% in size; further: potency means the concentration at half of the fitted maximal effect;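 on activation: HepG2 cells stably carrying human CAR and a CYP2B6 luciferase reporter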
# Summary of the method: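 HepG2-CYP2B6-hCAR cells, 2500/well, 4 h pre-incubation; compounds 15 conc.; PK11195 0.75 uM final; 24 h, 37 C/5% CO2; ONE-Glo luciferase read.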
# [5] = qHTS assay to identify small molecule antagonists of the estrogen related receptor signaling pathway with the pleiotropic PPARgamma coactivator (PGC) from Tox21 10K library - cell viability counter screen (AID 1224840; active means well fitted cell-killing curve with a large enough effect in the repeat runs, not every such curve was filed as active; further: nearly all actives have a fitted effect of over 40% in size; further: potency means the concentration at half of the fitted maximal effect)
# Summary of the method: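 Seeded PGC/ERR cells (2,000/well, 6 h, 37 C/5% CO2) get compound by pin tool; 17.5 h incubation at 37 C; CellTiter-Fluor added, 30 min, fluorescence measured.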
# [6] = molecular target: Thyrotropin receptor (Homo sapiens) (UniProt P16473); test: qHTS assay to identify small molecule agonists of the thyroid stimulating hormone receptor (TSHR) signaling pathway (AID 1224843; calls by dose curve; further: nearly all actives have a fitted effect of over 45% in size; further: potency means the concentration at half of the fitted maximal effect)
# Summary of the method: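 Using 15 concentrations per compound in triplicate, cAMP production was monitored in TSHR-HEK293 cells after 30 min compound incubation at RT; HTRF reagents followed, with fluorescence intensity recorded after 1 h.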
# [7] = qHTS assay to identify small molecule agonists of the hypoxia (HIF-1) signaling pathway - cell viability counter screen (AID 1224844; calls by dose curve; further: nearly all actives have a fitted effect of over 50% in size; further: potency means the concentration at half of the fitted maximal effect)
# Summary of the method: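 HRE-bla ME-180; 0.5% dFBS; cpd 17 h, 37C, 5% CO2; CellTiter-Glo lum., 30 min RT, post-FRET read, same wells.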
# [8] = qHTS assay to identify small molecule agonists of H2AX (AID 1224845; active means well fitted activation curve with a large enough effect in the signal ratio in the repeat runs, not every such curve was filed as active; the % refers to the signal ratio; further: potency means the concentration at half of the fitted maximal effect)
# Summary of the method: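 Wild-type CHO-K1 cells plated overnight, then exposed 3 hr at 37C to compounds at 15 concentrations (0.76% DMSO). Lysed, then HTRF anti-pH2AX(S139)-cryptate/anti-H2AX-d2 detection after 24 hr at room temperature; emissions 665 and 620 nm.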
# [9] = qHTS assay to identify small molecule agonists of H2AX - cell viability counter screen (AID 1224847; calls by dose curve; further: nearly all actives have a fitted effect of over 30% in size; further: potency means the concentration at half of the fitted maximal effect)
# Summary of the method: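 Cells plated first: CHO-K1, 1000 per well in 10% FBS medium, incubated overnight at 37C. Then 15-point compound titration added (final DMSO 0.76%) for 3 hr. Finally CellTiter-Glo added and luminescence read.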
# [10] = qHTS assay to identify small molecule agonists of the estrogen related receptor (ERR) signaling pathway from Tox21 library (AID 1224849; calls by dose curve; further: nearly all actives have a fitted effect of over 15% in size); conditions: ERR reporter cell line, ONE-Glo luciferase, 18 h; at 92.4 µM (top of the series) unless noted
# Summary of the method: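 Tox21 compounds tested for ERR agonism in an NTP reporter cell line: 18 h treatment at 37 C, then ONE-Glo luminescence.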
# [11] = qHTS RealTime-Glo MT Cell Viability Assay in HepG2 cells - 24 hour (AID 1224867); further: nearly all actives have a fitted effect of over 50% in size; further: potency means the concentration at half of the fitted maximal effect
# Summary of the method: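 qHTS, HepG2, 600 cells/well, RealTime-Glo (NanoLuc + prosubstrate) added with cells; 5 h preincubation; DMSO compound addition; 37 C; luminescence at 0/8/16/24/32/40 h.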
# [12] = qHTS RealTime-Glo MT Cell Viability Assay in HEK293 cells - 32 hour (AID 1224868); further: nearly all actives have a fitted effect of over 50% in size; further: potency means the concentration at half of the fitted maximal effect
# Summary of the method: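 Assay medium contained NanoLuc luciferase plus cell-permeant prosubstrate, added with HEK293 cells at 600 cells/well. After 5 h at 37 C/5% CO2 compounds were added; plates stayed at 37 C for 40 h with serial luminescence reads.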
# [13] = A CellTox Green Cytotoxicity Assay to monitor cytotoxicity in HEK293 cells - 0 hour (AID 1224869); further: nearly all actives have a fitted effect of over 50% in size
# Summary of the method: (§1)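 Tox21 screen in HEK293: membrane-impermeant cyanine dye fluoresces on binding dead-cell DNA; compound pinned 5 h post-seeding, plates held at 37 C, signal read repeatedly through 40 h.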
# [14] = qHTS RealTime-Glo MT Cell Viability Assay in HepG2 cells - 40 hour (AID 1224870); further: nearly all actives have a fitted effect of over 50% in size; further: potency means the concentration at half of the fitted maximal effect
# Summary of the method: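 HepG2 cells mixed with RealTime-Glo MT reagents (NanoLuc plus cell-permeant prosubstrate) were seeded at 600 cells/well, incubated 5 h at 37 C/5% CO2, then pinned with compounds in DMSO; nonlytic luminescence tracked viability during 40 h treatment.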
# [15] = A CellTox Green Cytotoxicity Assay to monitor cytotoxicity in HEK293 cells - 40 hour (AID 1224871); further: nearly all actives have a fitted effect of over 45% in size; further: potency means the concentration at half of the fitted maximal effect
# Summary of the method: as §1
# [16] = qHTS assay to identify small molecule agonists of the hypoxia (HIF-1) signaling pathway (AID 1224846; active means well fitted activation curve with a large enough effect in the signal ratio in the repeat runs, not every such curve was filed as active; the % refers to the signal ratio)
# Summary of the method: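 Reporter induction in HRE-bla ME-180 cells is taken as agonism: cells sit 5 hrs after plating, receive compounds or DMSO only, incubate 17 hrs at 37C under 5% CO2, and are loaded with CCF4-AM for beta-lactamase FRET measurement.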
# [17] = qHTS assay to identify small molecule antagonists of the estrogen related receptor signaling pathway with the pleiotropic PPARgamma coactivator (PGC) from Tox21 10K library (AID 1224841; call rule not given here)
# Summary of the method: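 Test chemicals dissolved in DMSO were applied to pre-incubated (6 h) PGC/ERR cells at 2,000 cells/well for an 18 h, 37 C treatment; reporter luminescence was then read using One-Glo.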
# [18] = qHTS assay to identify small molecule agonists of the estrogen related receptor signaling pathway with the pleiotropic PPARgamma coactivator (PGC) from Tox21 10K library (AID 1224842); further: nearly all actives have a fitted effect of over 15% in size
# Summary of the method: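 PGC/ERR reporter cells (NTP line) were seeded 2,000 per well, rested 6 h at 37 C/5% CO2, then pin-dosed with compounds in DMSO for 18 h at 37 C; luciferase read by One-Glo luminescence after 30 min at room temperature.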
# [19] = qHTS assay to identify small molecule antagonists of the estrogen related receptor (ERR) signaling pathway from Tox21 library (AID 1224848)
# Summary of the method: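 Tox21 10K compounds in DMSO tested for ERR pathway antagonism in NTP's ERR cell line; 18 h, 37 C exposure; ONE-Glo luminescence.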
# Sequence of Thyrotropin receptor (Homo sapiens) (P16473 whole entry, looked up): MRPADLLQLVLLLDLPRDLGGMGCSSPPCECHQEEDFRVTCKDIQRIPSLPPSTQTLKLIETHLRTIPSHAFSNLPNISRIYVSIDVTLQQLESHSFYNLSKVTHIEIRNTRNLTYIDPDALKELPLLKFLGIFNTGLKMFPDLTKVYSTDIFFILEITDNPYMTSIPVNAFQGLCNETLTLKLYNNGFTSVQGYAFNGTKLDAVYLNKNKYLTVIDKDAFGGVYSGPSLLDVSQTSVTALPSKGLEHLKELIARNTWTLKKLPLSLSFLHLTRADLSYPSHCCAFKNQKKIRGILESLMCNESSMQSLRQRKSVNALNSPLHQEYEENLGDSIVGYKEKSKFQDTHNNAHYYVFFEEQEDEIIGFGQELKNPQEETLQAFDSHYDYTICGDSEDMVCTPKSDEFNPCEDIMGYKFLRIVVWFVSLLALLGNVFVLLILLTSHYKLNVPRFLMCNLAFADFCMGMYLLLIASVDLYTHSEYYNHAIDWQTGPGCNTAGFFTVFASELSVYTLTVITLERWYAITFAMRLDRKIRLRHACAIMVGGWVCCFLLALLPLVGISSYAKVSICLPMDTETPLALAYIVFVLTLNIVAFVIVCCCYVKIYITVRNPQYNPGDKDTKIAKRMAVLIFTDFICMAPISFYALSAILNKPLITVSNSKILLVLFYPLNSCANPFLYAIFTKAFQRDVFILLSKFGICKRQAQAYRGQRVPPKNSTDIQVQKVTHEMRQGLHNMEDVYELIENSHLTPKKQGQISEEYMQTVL
# Sequence of Nuclear receptor subfamily 1 group I member 3 (Homo sapiens) (Q14994 whole entry, looked up): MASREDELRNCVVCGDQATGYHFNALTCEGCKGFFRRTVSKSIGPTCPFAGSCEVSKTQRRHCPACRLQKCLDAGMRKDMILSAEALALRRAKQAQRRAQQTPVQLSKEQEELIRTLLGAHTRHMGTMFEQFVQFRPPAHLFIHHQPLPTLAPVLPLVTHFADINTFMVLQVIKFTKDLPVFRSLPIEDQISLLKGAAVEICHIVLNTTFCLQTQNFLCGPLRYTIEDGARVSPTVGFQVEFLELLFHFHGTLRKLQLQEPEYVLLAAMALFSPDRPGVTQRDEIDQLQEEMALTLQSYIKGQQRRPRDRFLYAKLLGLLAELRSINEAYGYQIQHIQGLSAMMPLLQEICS
structure (smiles),measurement,setting,value
C[CH2][Hg][N]1C(=O)C2C(C1=O)C1(Cl)C(Cl)=C(Cl)C2(Cl)C1(Cl)Cl (stereo not given),Potency,[1],14.6 µM (active)
same,Potency,[2],13 µM (active)
same,Potency,[3],11.6 µM (active)
same,activation,[4],-23.5% [at 19 µM]
same,Potency,[5],13 µM (active)
same,activation,[6],-16.4% [at 19 µM]
same,Potency,[7],2.33 µM (active)
same,Potency,[8],10.7 µM (active)
same,Potency,[9],13.5 µM (active)
same,"activity change, positive = activation",[10],-76.3% [at 19 µM]
same,Potency,[11],6.57 µM (active)
same,Potency,[12],2.33 µM (active)
same,cytotoxicity,[13],-0.189% [at 15.8 µM]
same,Potency,[14],6.57 µM (active)
same,Potency,[15],4.65 µM (active)
CC1(C)[C@H](C(=O)O[C@H](C#N)c2cccc(Oc3ccccc3)c2)[C@@H]1/C=C(\Cl)C(F)(F)F,Potency,[1],inactive
same,Potency,[2],inactive
same,Potency,[3],inactive
same,Potency,[4],inactive
same,Potency,[5],inactive
same,Potency,[6],inactive
same,Potency,[7],inactive
same,Potency,[8],inactive
same,Potency,[9],inactive
same,Potency,[11],inactive
same,Potency,[12],inactive
same,Potency,[13],inactive
same,Potency,[15],inactive
ClCc1ccc(Cl)cc1Cl,Potency,[1],inactive
same,Potency,[2],inactive
same,Potency,[3],inactive
same,Potency,[4],inactive
same,Potency,[5],inactive
same,Potency,[6],inactive
same,Potency,[7],inactive
same,Potency,[8],inactive
same,outcome,[16],inactive
same,Potency,[9],inactive
same,Potency,[11],inactive
same,Potency,[13],inactive
same,Potency,[14],inactive
Nc1ccc(Cc2ccc(N)c(Cl)c2)cc1Cl,Potency,[3],inactive
same,Potency,[4],16.7 µM (active)
same,Potency,[17],13.2 µM (active)
same,Potency,[18],inactive
same,Potency,[6],inactive
same,Potency,[19],26.4 µM (active)
same,"activity change, positive = activation",[10],-35.2%
same,Potency,[11],inactive
same,Potency,[13],inactive
same,Potency,[14],inactive
N#Cc1c(-c2ccc(Cl)cc2)[nH]c(C(F)(F)F)c1Br,Potency,[2],1.22 µM (active)
same,Potency,[3],0.969 µM (active)
same,Potency,[4],inactive
same,Potency,[5],1.54 µM (active)
same,Potency,[17],0.486 µM (active)
same,Potency,[18],inactive
same,Potency,[6],inactive
same,Potency,[7],inactive
same,Potency,[8],inactive
same,Potency,[9],2.84 µM (active)
same,Potency,[19],0.344 µM (active)
same,"activity change, positive = activation",[10],-60.7%
same,Potency,[11],inactive
same,Potency,[12],1.55 µM (active)
same,Potency,[13],inactive
same,Potency,[14],inactive
ClC1=C(Cl)C2(Cl)C3C(Cl)C=CC3C1(Cl)C2(Cl)Cl (stereo not given),Potency,[1],inactive
same,Potency,[2],inactive
same,Potency,[3],inactive
same,Potency,[5],inactive
same,Potency,[6],7.73 µM (active) and 15.4 µM (active)
same,Potency,[9],113 µM (active)
same,Potency,[12],49.2 µM (active) and 49 µM (active)
same,Potency,[13],inactive
same,Potency,[15],55.2 µM (active) and 49 µM (active)
Oc1cc(Cl)c(Cl)c(Cl)c1,Potency,[4],inactive
same,Potency,[17],36.6 µM (active)
same,Potency,[18],inactive
same,Potency,[6],inactive
same,Potency,[7],inactive
same,Potency,[8],inactive
same,Potency,[9],42.7 µM (active)
same,Potency,[19],29.1 µM (active)
same,"activity change, positive = activation",[10],-65.2%
same,Potency,[11],inactive
same,Potency,[13],inactive
same,Potency,[15],13.1 µM (active)
COS(=O)(=O)c1ccc(C)cc1,Potency,[1],inactive
same,Potency,[2],inactive
same,Potency,[5],inactive
same,Potency,[6],inactive
same,Potency,[7],inactive
same,Potency,[8],inactive
same,outcome,[16],inactive
same,Potency,[9],inactive
same,Potency,[11],inactive
same,Potency,[13],inactive
same,Potency,[14],inactive
same,Potency,[15],inactive
